Screen size: about 39,000 compounds; about 1,500 (3.8%) were called active. This excerpt belongs to a sample that is enriched for actives.

The test system of the assay is HSkMC (human skeletal muscle cells). Nature of the assay: cytotoxicity call (relative viability < 0.9). To be noted: 10 µM.
Regarding `O=C(NOCCO)c1cc(CN2OCCCC2=O)c(F)c(F)c1Nc1ccc(I)cc1F`, the cytotoxicity call was “inactive”.

For `C[C@H]1CCCCO[C@H](CN(C)Cc2ccc(C(F)(F)F)cc2)[C@@H](C)CN([C@@H](C)CO)C(=O)c2cc(NC(=O)NC3CCCCC3)ccc2O1`, the cytotoxicity call was “inactive”.

On to `COc1ccc(NC(=O)Nc2ccc3c(c2)C(=O)N([C@H](C)CO)C[C@@H](C)[C@@H](CN(C)Cc2ccc4c(c2)OCO4)OCCCC[C@@H](C)O3)cc1`, for which the cytotoxicity call is “inactive”.

As to `COC(=O)C1=C(C)NC(C)=C(C(=O)OC(C)(C)CN(C)CCC(c2ccccc2)c2ccccc2)[C@@H]1c1cccc([N+](=O)[O-])c1`, the cytotoxicity call was “active”.

`C[C@H](CO)N1C[C@H](C)[C@@H](CN(C)C(=O)Nc2cccc3ccccc23)Oc2ccc(NC(=O)Nc3cccc4ccccc34)cc2C1=O`: the cytotoxicity call is “inactive”.

For `O=c1/c(=C/c2cccc(Cl)c2)c2cccc3cccc1c32`, the cytotoxicity call is “inactive”.

For `C[C@@H]1CN([C@H](C)CO)C(=O)c2cccc(NC(=O)Nc3ccc(F)cc3)c2O[C@H]1CN(C)C(=O)Nc1cccc2ccccc12`, the cytotoxicity call was “inactive”.

Turning to `CO[C@H]1C[C@H](O[C@H]2[C@H](C)O[C@@H](O[C@@H]3/C(C)=C/C[C@@H]4C[C@@H](C[C@]5(C=C[C@H](C)[C@@H](C6CCCCC6)O5)O4)OC(=O)[C@@H]4C=C(C)[C@@H](O)[C@H]5OC/C(=C\C=C\[C@@H]3C)[C@]54O)C[C@@H]2OC)O[C@@H](C)[C@@H]1O`, the cytotoxicity call is “inactive”.

As for `Cc1ccc(-c2ccc3c(c2)O[C@H](CN(C)C(=O)Nc2ccc(C(F)(F)F)cc2)[C@@H](C)CN([C@H](C)CO)S3(=O)=O)cc1`, the cytotoxicity call was “inactive”.

Take `COc1ncc(-c2nc(N3CCOCC3)nc3c(CN4CCC(C(C)(C)O)CC4)cc(F)cc23)cc1NS(C)(=O)=O`: the cytotoxicity call was “inactive”.

Turning to `C[C@H](CO)N1C[C@H](C)[C@H](CN(C)C(=O)Nc2cccc3ccccc23)Oc2c(NC(=O)NC3CCCCC3)cccc2C1=O`, the cytotoxicity call was “inactive”.

Take `O=c1nc[nH]c2c1ncn2[C@H]1CC[C@@H](CO)O1`: the cytotoxicity call was “inactive”.

On to `C[C@H](CO)N1C[C@H](C)[C@H](CN(C)C(=O)Nc2ccccc2)Oc2ccc(NC(=O)Nc3ccc(C(F)(F)F)cc3)cc2C1=O`, for which the cytotoxicity call was “active”.

For `C[C@@H]1CN([C@@H](C)CO)C(=O)c2cc(NC(=O)CCN3CCOCC3)ccc2O[C@@H]1CN(C)S(C)(=O)=O`, the cytotoxicity call is “inactive”.

As for `C[C@@H]1CCCCO[C@@H](CN(C)C(=O)CCCN(C)C)[C@H](C)CN([C@H](C)CO)C(=O)c2cc(NC(=O)Nc3ccc(C(F)(F)F)cc3)ccc2O1`, the cytotoxicity call is “inactive”.

`C[C@@H]1CN([C@@H](C)CO)C(=O)c2cc(NC(=O)Nc3ccc(C(F)(F)F)cc3)ccc2O[C@@H](C)CCCCO[C@@H]1CN(C)Cc1ccccc1`: the cytotoxicity call was “inactive”.

For the compound `Cc1cc([N+](=O)[O-])nn1CC(=O)N1CCOCC1`, the cytotoxicity call is “inactive”.

Turning to `CC1(C)CCC(CN2CCN(c3ccc(C(=O)NS(=O)(=O)c4ccc(NCC5CCOCC5)c([N+](=O)[O-])c4)c(Oc4cnc5[nH]ccc5c4)c3)CC2)=C(c2ccc(Cl)cc2)C1`, the cytotoxicity call was “inactive”.

On to `C[C@H](CO)N1C[C@H](C)[C@H](CN(C)C(=O)Nc2ccc(F)cc2)OCCCC[C@H](C)Oc2ccc(NS(=O)(=O)c3ccc(Cl)cc3)cc2C1=O`, for which the cytotoxicity call is “inactive”.

Turning to `C[C@@H]1CCCCO[C@H](CN(C)Cc2ccc(C(F)(F)F)cc2)[C@@H](C)CN([C@@H](C)CO)C(=O)c2cc(NC(=O)C3CCCCC3)ccc2O1`, the cytotoxicity call is “inactive”.

Turning to `CN(C)C(=O)c1ccc(-c2cccc(-c3nc(C(=O)NCc4ccccc4)cc4c3[C@@H](CCO)N([S@](=O)C(C)(C)C)C4)c2)cc1`, the cytotoxicity call is “inactive”.

On to `CCNC(=O)C[C@@H]1C=C[C@H](NC(=O)C2CCOCC2)[C@@H](CO)O1`, for which the cytotoxicity call is “inactive”.

Turning to `C[C@H](CO)N1C[C@H](C)[C@H](CN(C)Cc2ccc(C(=O)Nc3ccccc3N)cc2)Oc2ccc(NC(=O)Nc3ccc(F)cc3)cc2CC1=O`, the cytotoxicity call was “inactive”.

Consider `C[C@@H]1CN([C@@H](C)CO)C(=O)c2cc(NC(=O)Cc3ccccc3)ccc2O[C@H]1CN(C)S(=O)(=O)c1cccs1`, for which the cytotoxicity call was “inactive”.

Consider `C[C@@H]1CCCCO[C@H](CN(C)Cc2ccc(Cl)c(Cl)c2)[C@@H](C)CN([C@@H](C)CO)C(=O)c2cc(NS(=O)(=O)c3cn(C)cn3)ccc2O1`, for which the cytotoxicity call was “inactive”.

For the compound `Cc1ccc(S(=O)(=O)Nc2ccc3c(c2)CC(=O)N([C@@H](C)CO)C[C@@H](C)[C@H](CN(C)Cc2ccc(-c4ccccc4)cc2)O3)cc1`, the cytotoxicity call was “inactive”.

As to `COC(=O)[C@@]12OC[C@]34[C@H]([C@@H](O)[C@@H]1O)[C@@]1(C)CC(=O)C(=O)[C@H](C)[C@@H]1C[C@H]3OC(=O)[C@H](OC(=O)/C=C(\C)C(C)C)[C@@H]24`, the cytotoxicity call is “active”.

As to `CCN1CCN(C2=C(NS(=O)(=O)c3ccc(Br)cc3)C(=O)c3ccccc3C2=O)CC1`, the cytotoxicity call was “inactive”.

Take `CON(C)c1nc(Oc2ccc(=O)[nH]n2)nc(N(C)C)n1`: the cytotoxicity call was “inactive”.

As to `COc1cccc(S(=O)(=O)N(C)C[C@@H]2Oc3cc(Br)ccc3S(=O)(=O)N([C@@H](C)CO)C[C@@H]2C)c1`, the cytotoxicity call was “inactive”.

In the case of `CO[C@H]1O[C@H](CO)[C@@H](OC(=O)Nc2cccc(F)c2)[C@H](OC(=O)Nc2ccccc2-c2ccccc2)[C@H]1OC(=O)Nc1ccccc1-c1ccccc1`, the cytotoxicity call was “active”.

Take `CC(=O)OCC(=O)C12OC3(CCCC3)OC1CC1C3CCC4=CC(=O)C=CC4(C)C3(F)C(O)CC12C` (stereo not given): the cytotoxicity call is “inactive”.

Consider `C[C@H](CO)N1C[C@H](C)[C@@H](CN(C)Cc2ccc3c(c2)OCO3)Oc2ncc(Br)cc2C1=O`, for which the cytotoxicity call is “inactive”.

For the compound `CC1(C)OC(=O)C2(C(=O)O1)[C@@H](c1ccc(-c3cccc(-c4ccc(C(=O)O)cc4)c3)cc1)CC(=O)C[C@H]2c1ccccc1`, the cytotoxicity call is “inactive”.

With `C[C@@H]1CN([C@H](C)CO)C(=O)c2cccc(NS(=O)(=O)c3ccc(Cl)cc3)c2O[C@@H]1CN(C)C(=O)Nc1ccc(C(F)(F)F)cc1`, the cytotoxicity call was “active”.

As to `CC(C)(C)[S@@](=O)N1Cc2cc(C(=O)N[C@H]3CCN(Cc4ccccc4)C3)nc(-c3cccc(-c4ccncc4)c3)c2[C@H]1CCO`, the cytotoxicity call is “inactive”.

Take `C[C@@H]1CC[C@@]2(OC1)O[C@H]1C[C@H]3[C@H]4C[C@@H](O)[C@H]5C[C@@H](O[C@@H]6O[C@H](CO)[C@H](O[C@@H]7O[C@H](CO)[C@@H](O)[C@H](O[C@@H]8OC[C@@H](O)[C@H](O)[C@H]8O)[C@H]7O[C@@H]7O[C@H](CO)[C@@H](O[C@@H]8O[C@H](CO)[C@@H](O)[C@H](O)[C@H]8O)[C@H](O)[C@H]7O)[C@H](O)[C@H]6O)[C@H](O)C[C@]5(C)[C@@H]4CC[C@]3(C)[C@H]1[C@@H]2C`: the cytotoxicity call is “active”.

On to `Cc1nn(C)c(Cl)c1S(=O)(=O)NC(=O)[C@@]1(C)CCN1C(=O)c1ccccc1CCc1ccccc1`, for which the cytotoxicity call was “inactive”.

With `C[C@H](CO)N1C[C@H](C)[C@H](CN(C)C(=O)Nc2ccc(C(F)(F)F)cc2)OCCCC[C@H](C)Oc2ccc(NC(=O)NC3CCCCC3)cc2C1=O`, the cytotoxicity call was “inactive”.

For the compound `CN1CCN(C(=O)C[C@@H]2CC[C@H]3[C@@H](COC[C@@H](O)CN3C(=O)C3CCCC3)O2)CC1`, the cytotoxicity call is “inactive”.

The record behind these values is the antibiotic and cytotoxicity screens of Wong et al. (2023).
